SMN2 splice up – enhancers of SMN2 splice variant expression | HEK293 SMN2-luciferase splicing reporter, luminescence, 30-36 h | Potency, µM (titrated, usually from 46.1 µM), for inactives: at the highest dose activity change, positive = activation, actives largely listed as activators | 2.8% of 210,000 active | AID 1458; further: % of control where 0% means no effect; nearly all actives have a fitted effect of over 55% in size
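HEK293 cells carry an SMN2 minigene-luciferase reporter in which exon 7 inclusion puts luciferase in frame. Cells were seeded at 2000 cells/well, attached for 10-12 hours, then exposed to compounds for 30-36 hours at 37C before ONE-Glo luminescence.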
FLuc counter – counter-screen for miR-21 project: firefly luciferase inhibitors or activators; P08659; 6.9% of 360,000 active; Potency, µM (highest dose often 57.5 µM), for the others: top-dose activity change, negative = inhibition, actives largely listed as inhibitors; purified FLuc, Km substrates, luminescence inhibition;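 further: plate controls were vehicle for no effect and reference inhibitor for full effect; nearly all actives have a fitted effect of over 55% in size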
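Purified P. pyralis luciferase (10nM final) with 10uM D-luciferin and 10uM ATP (Km levels) in 50mM Tris acetate pH 7.5, 10mM Mg acetate, 0.01% Tween-20, 0.05% BSA; qHTS 6-point titration, ~60 µM downward; luminescence read.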
Rab9 prom act – Rab9 promoter activation; Huh7 Rab9 promoter-luciferase reporter, luminescence, 24 h; Potency, µM (titrated, usually from 9.22 µM), inactives show at the top dose activation, negative = inhibition, most hits filed as activators; 2.8% of 320,000 active; further: % of control where 0% means no effect; nearly all actives have a fitted effect of over 60% in size
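Huh7 reporter line, Rab9 promoter upstream of luciferase. Compound exposure 24 h at 37 °C in reduced-serum medium with 10% FBS. Read-out: luminescence.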
NPC1 promoter act – activators of NPC1 promoter; 2.4% of 320,000 active; Huh7 NPC1 promoter luciferase reporter, 24 h; Potency, µM (series often up to 9.22 µM), for the others: top-dose activation, hits mostly activators; further: % of control where 0% means no effect; nearly all actives have a fitted effect of over 60% in size
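Cells: Huh7 expressing luciferase under the NPC1 promoter, 1500/well. Seeded 2 h, compound added, incubated 24 h at 37 °C. Luciferase reagent, 10 min ambient, then luminescence.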
KinaseGlo FLuc – counter-screen: inhibitors of Kinase-Glo firefly luciferase; Kinase-Glo luciferase, ATP luminescence, 8 min; AID 1379; Q27757; 0.28% of 200,000 active; Potency, µM (series often up to 38.3 µM), without a hit: at the highest dose activity change, negative = inhibition, actives largely listed as inhibitors; further: on the % scale 0 is the no-effect control and ±100 the full control effect; nearly all actives have a fitted effect of over 60% in size
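Light output from Kinase-Glo luciferase with luciferin and 10 uM ATP in 50 mM imidazole pH 7.2, KCl, MgCl2, Tween 20, BSA; compound pin-delivered, 8-min ambient incubation, then luminescence read.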
ELG1 genotox – genotoxicity induction in ELG1-luciferase HEK293T cells | HEK293T ELG1-luciferase reporter, luminescence, 16 h | Potency, µM (titrated, usually from 46 µM), inactives show at the top dose activity change, positive = activation, usual class: activators | 1.3% of 330,000 active | AID 504466; further: % of control where 0% means no effect; nearly all actives have a fitted effect of over 60% in size
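HEK293T cells expressing luciferase-tagged ELG1 were treated with compound or DMSO for 16 hr at 37°C. Luciferase activity was then read after 30 min with ONE-Glo at room temperature; rising signal flags genetic stress.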
* marks the source's active call; other numbers are inactive results; [ ] = dose if it differs, or a comment. In the library only some 7.5% were active in any assay of this set; here they are far more common. The call rests on the fitted dose curve; in most records, active means well fitted curve in the direction sought with a large enough effect; inconclusive means small, poorly fitted or top-dose-only effect, or another doubt; inactive means no such curve, though single readings can be large; an effect the other way counts as inactive or inconclusive. Potency means the concentration at half of the fitted maximal effect.

How did CC(=O)c1cccc(Nc2cc(C)nc3nc(-c4ccccc4C)nn23)c1 do in these assays?
SMN2 splice up: 3%; FLuc counter: 19µM*

How did Cc1cc(S(=O)(=O)N2CCOCC2)ccc1OCC(=O)N1CCCC1 do in these assays?
FLuc counter: -1%; Rab9 prom act: 0%; NPC1 promoter act: 1%; ELG1 genotox: 2%

Results for CN(C)c1ccc(-c2nc3ccccn3c2/N=C/c2ccc(Br)cc2)cc1 ?
SMN2 splice up: 3.2µM*; FLuc counter: 0.6µM*; Rab9 prom act: inconclusive; NPC1 promoter act: inconclusive; KinaseGlo FLuc: inconclusive; ELG1 genotox: inconclusive

How did O=C(CSc1ccccc1C(=O)NCc1ccccc1)NC1CCCCCCC1 do in these assays?
SMN2 splice up: -37%; FLuc counter: 24µM*; Rab9 prom act: -4%; NPC1 promoter act: -3%; KinaseGlo FLuc: 2%; ELG1 genotox: -5%

How did O=C(Nc1cccc(F)c1)N1CCCC2(CCN(C(=O)c3cccc(F)c3)CC2)C1 do in these assays?
SMN2 splice up: -5%; KinaseGlo FLuc: -4%

What do the screens show for `COc1cccc(CNC(=O)CCC2CCCN(C(=O)c3cc4ccccc4o3)C2)c1` (configuration not stated)?
FLuc counter: 13µM*; Rab9 prom act: 4.5µM*; NPC1 promoter act: inconclusive; ELG1 genotox: 11%

Results for Cc1cc(NC(=O)c2ccccc2)ncc1NC(=O)c1ccco1 ?
SMN2 splice up: 8.9µM*; FLuc counter: 11µM*; Rab9 prom act: 1.4µM*; NPC1 promoter act: 2µM*; KinaseGlo FLuc: 2.2µM*; ELG1 genotox: 1.6µM*

What do the screens show for `COC(=O)c1ccc(C(NC(=O)OCc2ccccc2)/C(=C/[C@@H](C)C(=O)NCC2CC2)c2cccnc2)cc1` (some centres not stated)?
SMN2 splice up: -2%; KinaseGlo FLuc: 0%

What do the screens show for `CN=c1scc(-c2ccc(OC)cc2)n1/N=C(\C)c1cccnc1`?
SMN2 splice up: -21%; FLuc counter: 12µM*; Rab9 prom act: 1%; NPC1 promoter act: 14%; KinaseGlo FLuc: 3%; ELG1 genotox: -2%

What do the screens show for `CC(=O)c1cnc2c(-c3ccc(Cl)cc3)c(C)nn2c1C`?
SMN2 splice up: -11%; FLuc counter: -4%; Rab9 prom act: 2%; NPC1 promoter act: 0%; KinaseGlo FLuc: 0%; ELG1 genotox: 8%

Results for Cc1ccc(-c2nnc(SCC(=O)N3CCCc4ccccc43)o2)cc1 ?
SMN2 splice up: -1%; FLuc counter: inconclusive

How did Cc1ccc(N/C=C/C(=O)c2cccs2)cc1C do in these assays?
SMN2 splice up: 2.2µM*; FLuc counter: 0.19µM*; Rab9 prom act: 3.5µM*; NPC1 promoter act: 24%; KinaseGlo FLuc: -18%; ELG1 genotox: inconclusive

How did COc1ccc(NC(=O)C2COc3ccccc3C2)cc1Cl (configuration not stated) do in these assays?
FLuc counter: -1%

Results for FC(F)(F)c1cccc(-c2nn[nH]n2)c1 ?
SMN2 splice up: 4%; FLuc counter: inconclusive; Rab9 prom act: 7%; NPC1 promoter act: -1%; KinaseGlo FLuc: 1%; ELG1 genotox: 2%

How did C/C(=N/NC(=O)c1ccncc1)c1c[nH]c2ccccc12 do in these assays?
SMN2 splice up: -5%; FLuc counter: -7%; Rab9 prom act: 2%; NPC1 promoter act: -2%; KinaseGlo FLuc: -2%; ELG1 genotox: 3%

What do the screens show for `Cc1c(C(=O)O)oc2c(F)cccc12`?
SMN2 splice up: 7%; FLuc counter: -20%; Rab9 prom act: -3%; NPC1 promoter act: -3%; KinaseGlo FLuc: 3%; ELG1 genotox: 0%

Results for CCCN(CCC)Cc1c(C(=O)N/N=C/C(C)=C\c2ccccc2)nnn1-c1nonc1N ?
FLuc counter: -15%; Rab9 prom act: 0%; NPC1 promoter act: -6%; ELG1 genotox: -23%

What do the screens show for `COc1ccc(CCNC(=O)C(=O)NCC(c2cccs2)S(=O)(=O)c2ccccc2)cc1` (configuration not stated)?
FLuc counter: -12%
